Source: the supplement of paper PMC8866396
Where “and” joins values, the source holds several entries; their conditions need not be identical. Identical values can stand only once. Counter-ions that a name gives are not always drawn. ± gives the standard deviation of the averaged measurements.

What was measured:
IL-6-GFP PC-9GR = assay: cell viability (CCK-8 OD) relative to DMSO control (fraction of control); higher = more viable cells; conditions: compound concentration: 10 uM; treatment time: 48 h
In short: (§1)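 Compounds from a purchased library of 510 were each tested at a final 10 μM for 48 h on PC-9 and PC-9GR lung cancer cells plated at 3000 cells/well in 96-well plates. These cells overexpressed IL-6-GFP from a lentiviral construct. Viability came from CCK-8 absorbance, given as the optical density of each well over that of the vehicle control well, across independent replicates numbering two.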

IL-6-GFP PC-9 = assay: as above; conditions: compound concentration: 10 uM; treatment time: 48 h
In short: as §1

SMILES	cell viability (IL-6-GFP PC-9GR)	cell viability (IL-6-GFP PC-9)
O=C(O)c1ccccc1Nc1cccc(C(F)(F)F)c1 [Flufenamic acid]	1.15 ± 0.34	1.14 ± 0.15
Cc1nc(Nc2ncc(C(=O)Nc3c(C)cccc3Cl)s2)cc(N2CCN(CCO)CC2)n1.Cl [Dasatinib hydrochloride]	0.517 ± 0.025	0.438 ± 0.063
CS(=O)(=O)c1ccc(C(=O)Nc2ccc(Cl)c(-c3ccccn3)c2)c(Cl)c1 [Vismodegib (GDC-0449)]	1.05 ± 0.072	0.311 ± 0.32
Cc1ccc(Nc2nccc(N(C)c3ccc4c(C)n(C)nc4c3)n2)cc1S(N)(=O)=O [Pazopanib]	0.795 ± 0.041	0.725 ± 0.062
C[S+](C)CCC(N)C(=O)O.[Cl-] (stereo unspecified)	1.11 ± 0.29	1.08 ± 0.22
CC1CC2C3CCC4=CC(=O)C=CC4(C)C3(F)C(O)CC2(C)C1(O)C(=O)CO (stereo unspecified) [Dexamethasone (DHAP)]	1.08 ± 0.058	0.732 ± 0.072
NCCc1c[nH]cn1 [Histamine]	1.05 ± 0.16	1.29 ± 0.22
CC(=O)[N-]S(=O)(=O)c1ccc(N)cc1.[Na+] [Sulfacetamide Sodium]	0.982 ± 0.12	1.1 ± 0.014
O=C(O)Cc1ccccc1Nc1c(Cl)cccc1Cl [Diclofenac acid]	1.07 ± 0.24	1.12 ± 0.17
CNC(=O)c1cc(Oc2ccc(NC(=O)Nc3ccc(Cl)c(C(F)(F)F)c3)cc2)ccn1 [Sorafenib]	0.634 ± 0.37	0.565 ± 0.1
Nc1ccc(O)c(C(=O)O)c1 [Mesalamine]	1.27 ± 0.035	1.06 ± 0.072
COc1cc2ncnc(Nc3ccc(F)c(Cl)c3)c2cc1NC(=O)/C=C/CN1CCCCC1	0.477 ± 0.02	0.443 ± 0.033
Cc1cn(-c2cc(NC(=O)c3ccc(C)c(Nc4nccc(-c5cccnc5)n4)c3)cc(C(F)(F)F)c2)cn1 [Nilotinib (AMN-107)]	1.22 ± 0.089	1.135 ± 0.0089
Nc1ccc(S(=O)(=O)Nc2ccnn2-c2ccccc2)cc1 [Sulfaphenazole]	1.15 ± 0.36	1.29 ± 0.11
CCCCOc1ccc(C(=O)CCN2CCCCC2)cc1.Cl [Dyclonine HCl]	1.34 ± 0.43	1.12 ± 0.076
CC1CC2C3CC(F)C4=CC(=O)C=CC4(C)C3(F)C(O)CC2(C)C1(OC(=O)c1ccco1)C(=O)SCF (stereo unspecified) [fluticasone furoate]	0.711 ± 0.089	0.961 ± 0.27
CCC(=O)OCC(=O)C1(OC(=O)CC)C(C)CC2C3CCC4=CC(=O)C=CC4(C)C3(Cl)C(O)CC21C (stereo unspecified) [Beclomethasone dipropionate]	0.987 ± 0.24	0.797 ± 0.12
CC(N)c1ccc(C(=O)Nc2ccnc3[nH]ccc23)cc1.Cl.Cl (stereo unspecified)	0.973 ± 0.42	0.74 ± 0.23
CN(C)C/C=C/C(=O)Nc1cc2c(Nc3ccc(F)c(Cl)c3)ncnc2cc1OC1CCOC1.O=C(O)/C=C\C(=O)O.O=C(O)/C=C\C(=O)O (stereo unspecified) [Afatinib (BIBW2992) Dimaleate]	0.22 ± 0.11	0.167 ± 0.22
CC(C)(C)c1nc(-c2cccc(NS(=O)(=O)c3c(F)cccc3F)c2F)c(-c2ccnc(N)n2)s1.CS(=O)(=O)O [Dabrafenib Mesylate]	0.922 ± 0.18	0.921 ± 0.19
CN(C)N=Nc1[nH]cnc1C(N)=O [Dacarbazine]	0.95 ± 0.14	0.8338 ± 0.005

SMILES	cell viability (IL-6-GFP PC-9GR)	cell viability (IL-6-GFP PC-9)
Cl.O=C(OCC(O)CO)c1ccccc1Nc1ccnc2cc(Cl)ccc12 (stereo unspecified) [Glafenine HCl]	1.04 ± 0.32	1.05 ± 0.25
N#CC1CC2CC2N1C(=O)C(N)C12CC3CC(CC(O)(C3)C1)C2.O (stereo unspecified) [Saxagliptin hydrate]	0.79 ± 0.18	1.14 ± 0.091
CC(=O)Oc1cccc2c1C(=O)c1c(OC(C)=O)cc(C(=O)O)cc1C2=O [Diacerein]	1.14 ± 0.39	0.97 ± 0.034
N#CCC(C1CCCC1)n1cc(-c2ncnc3[nH]ccc23)cn1 (stereo unspecified)	1.08 and 1.17	1.11 and 0.753
CC1(C)C2CCC1(C)C(O)C2 (stereo unspecified) [Borneol]	1.27 ± 0.36	0.778 ± 0.016
Cc1coc2c1C(=O)C(=O)c1c-2ccc2c1CCCC2(C)C [Tanshinone IIA]	1.37 ± 0.095	0.705 ± 0.19
COC(=O)c1cc(OC)c2c(c1-c1c(C(=O)OC)cc(OC)c3c1OCO3)OCO2 [Bifendate]	1.19 ± 0.22	1.25 ± 0.027
OCC1OC(OCC2OC(O)C(O)C(OC3OC(CO)C(O)C(OC4OC(CO)C(O)C(OC5OC(COC6OC(CO)C(O)C(O)C6O)C(O)C(OC6OC(CO)C(O)C(O)C6O)C5O)C4O)C3O)C2O)C(O)C(O)C1O (stereo unspecified) [Lentinan]	0.121 ± 0.32	1.276 ± 0.0043
CN(C)CCN1C(=O)c2cccc3cc(N)cc(c23)C1=O [Amonafide]	0.534 ± 0.025	0.425 ± 0.076
CN1C(=O)/C(=C2/C(=O)Nc3ccccc32)c2ccccc21 [Meisoindigo]	1.39 ± 0.44	1.02 ± 0.21
O=C(O)CCC(=O)c1ccc(-c2ccccc2)cc1 [Fenbufen]	1 ± 0.06	1.08 ± 0.12
CC(=O)OC12COC1CC(O)C1(C)C(=O)C(O)C3=C(C)C(OC(=O)C(O)C(NC(=O)OC(C)(C)C)c4ccccc4)CC(O)(C(OC(=O)c4ccccc4)C21)C3(C)C.O.O.O (stereo unspecified) [Docetaxel Trihydrate]	0.528 ± 0.15	0.631 ± 0.044
CN(C)c1nc(N(C)C)nc(N(C)C)n1 [Altretamine]	1.25 ± 0.047	1.06 ± 0.036
O=C(O)c1ccccc1O.[NaH] [Sodium salicylate]	1.02 ± 0.2	1.03 ± 0.12
CNCC(O)C(O)C(O)C(O)CO.Cc1c(Nc2ncccc2C(=O)O)cccc1C(F)(F)F [Flunixin Meglumin]	1.15 ± 0.12	0.964 ± 0.087
COC(=O)C(Cc1ccccc1)NC(=O)C(N)CC(=O)O (stereo unspecified) [Aspartame]	1.08 ± 0.091	0.819 ± 0.06
Cc1nc(-c2ccc(OCC(C)C)c(C#N)c2)sc1C(=O)O [Febuxostat]	1.38 ± 0.24	1.12 ± 0.27
FC(F)(F)c1ccc(CNc2ccc(Cc3c[nH]c4ncc(Cl)cc34)cn2)cn1 [Pexidartinib (PLX3397)]	0.789 ± 0.2	0.898 ± 0.048
CN1CCC(=C2c3ccccc3CCc3cccnc32)CC1.O=C(O)/C=C\C(=O)O.O=C(O)/C=C\C(=O)O [Azatadine dimaleate]	0.981 ± 0.12	0.513 ± 0.013
S=P(N1CC1)(N1CC1)N1CC1 [Thiotepa]	1.02 ± 0.074	0.977 ± 0.074
CC(C)=CCCC(C)(OC1OC(CO)C(O)C(O)C1O)C1CCC2(C)C1C(O)CC1C3(C)CCC(O)C(C)(C)C3C(OC3OC(CO)C(O)C(O)C3O)CC12C (stereo unspecified) [Ginsenoside Rg1]	1.16 ± 0.26	1.15 ± 0.17

SMILES	cell viability (IL-6-GFP PC-9GR)	cell viability (IL-6-GFP PC-9)
COc1ccc2c(c1)nc(S(=O)Cc1ncc(C)c(OC)c1C)[n]2[Na] (stereo unspecified) [Omeprazole Sodium]	0.872 ± 0.13	0.963 ± 0.16
CC(CCC(=O)NCCS(=O)(=O)O)C1CCC2C3C(O)CC4CC(O)CCC4(C)C3CCC12C (stereo unspecified) [Tauroursodeoxycholic Acid (TUDCA)]	1.2 ± 0.37	1.24 ± 0.23
CCCCC1C(=O)N(c2ccccc2)N(c2ccccc2)C1=O [Phenylbutazone]	1.34 ± 0.094	1.25 ± 0.053
CC(=O)Nc1cccc(-n2c(=O)n(C3CC3)c(=O)c3c(Nc4ccc(I)cc4F)n(C)c(=O)c(C)c32)c1	1.04 ± 0.14	0.791 ± 0.31
COc1cc2ncnc(Nc3ccc(F)c(Cl)c3)c2cc1OCCCN1CCOCC1 [Gefitinib (ZD1839)]	0.9 ± 0.06	0.664 ± 0.061
Cl.O=C1NCC2(CCN(CCc3ccccc3)CC2)O1 [Fenspiride HCl]	1.02 ± 0.044	1.24 ± 0.015
C=CC(=O)Nc1cc(Nc2nccc(-c3cn(C)c4ccccc34)n2)c(OC)cc1N(C)CCN(C)C [Osimertinib (AZD9291)]	0.225 ± 0.073	0.372 ± 0.059
COc1ccc2cc(CCC(C)=O)ccc2c1 [Nabumetone]	1.29 ± 0.24	1.11 ± 0.13
Cc1c(-c2ccc(-c3ccccc3F)cc2)nc2ccc(F)cc2c1C(=O)O [Brequinar]	0.402 ± 0.11	0.42356 ± 0.00032
NC(=O)c1cccc2cn(-c3ccc(C4CCCNC4)cc3)nc12 (stereo unspecified) [Niraparib (MK-4827)]	0.841 ± 0.011	0.918 ± 0.045
CN(C)C(=O)c1cc2cnc(Nc3ccc(N4CCNCC4)cn3)nc2n1C1CCCC1 [Ribociclib (LEE011)]	1.29 ± 0.4	1.01 ± 0.029
O=C([O-])CC(O)(CC(=O)[O-])C(=O)[O-].O=C([O-])CC(O)(CC(=O)[O-])C(=O)[O-].[BiH6+3].[K+].[K+].[K+] [Gastrodenol]	0.722 ± 0.25	0.986 ± 0.29
CNC(=O)c1cc(Oc2ccc(NC(=O)Nc3ccc(Cl)c(C(F)(F)F)c3)c(F)c2)ccn1.O [Regorafenib Monohydrate]	0.659 ± 0.32	0.21 ± 0.28
COc1cc2c3cc1Oc1c(OC)c(OC)cc4c1C(Cc1ccc(O)c(c1)Oc1ccc(cc1)CC3N(C)CC2)N(C)CC4.Cl.Cl (stereo unspecified) [Berbamine (dihydrochloride)]	1.14 ± 0.35	1.04 ± 0.053
Cc1ccc(Nc2c(F)cccc2Cl)c(CC(=O)O)c1 [Lumiracoxib]	0.626 ± 0.15	0.853 ± 0.29
CC(C)=CCOc1ccc(/C=C/C(=O)c2ccc(OCC=C(C)C)cc2OCC(=O)O)cc1 [Sofalcone]	0.969 ± 0.2	1.01 ± 0.23
Nc1n[n+]([O-])c2ccccc2[n+]1[O-] [Tirapazamine]	1.09 ± 0.25	0.676 ± 0.12
COc1ccc2cc1Oc1ccc(cc1)CC1c3cc(c(OC)cc3CCN1C)Oc1c(O)c(OC)cc3c1C(C2)N(C)CC3 (stereo unspecified) [Fangchinoline]	1.18 ± 0.33	1.09 ± 0.13
NC(=O)Cc1cccc(C(=O)c2ccccc2)c1N [Nepafenac]	1.07 ± 0.029	0.958 ± 0.1
COC(=O)/C=C/C(=O)OC [Dimethyl Fumarate]	1.13 ± 0.16	1.33 ± 0.26
N#Cc1cc(NC(=O)C(=O)O)c(Cl)c(NC(=O)C(=O)O)c1.NC(CO)(CO)CO.NC(CO)(CO)CO [Lodoxamide Tromethamine]	1.14 ± 0.25	1.09 ± 0.083
